Hits are enriched below; roughly 2.9% of the tested compounds scored in any of these assays.
Pol beta inh: qHTS Assay for Inhibitors of DNA Polymerase Beta. P06746. Pol beta primer extension/strand displacement, fluorescence kinetic. Potency, µM (doses to about 114 µM), for the others: at the top dose activity change, negative = inhibition, usual class: inhibitors. hit rate 1.3% among 340,000; further: potency means the concentration at half of the fitted maximal effect; on the % scale 0 is the no-effect control and ±100 the full control effect
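10 nM enzyme + cpd, 15 min RT; start with substrate 50 nM final; read 0 min and after 10 min RT. Corrected, normalized data; 4-parameter Hill curve fit.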
Pol kappa inh-1: qHTS for Inhibitors of Polymerase Kappa; DNA polymerase kappa (Homo sapiens), Q9UBT6; purified Pol kappa, fluorescent DNA synthesis assay, 10 min; Potency, µM (titrated, usually from 107 µM), for inactives: at the top dose activity, negative = inhibition, hits mostly inhibitors; hit rate 0.53% among 400,000; further: potency means the concentration at half of the fitted maximal effect; on the % scale 0 is the no-effect control and ±100 the full control effect
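Inhibition of 10 nM Pol kappa is measured by a fluorescent read-out at 0 and 10 min following addition of 50 nM substrate (final), with a 15-min room-temperature compound preincubation.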
Pol eta inh-1: qHTS for Inhibitors of Polymerase Eta; DNA polymerase eta (Homo sapiens), Q9Y253; recombinant Pol eta, fluorescent DNA replication assay; Potency, µM (top dose mostly 114 µM), for inactives: at the top dose activity change, negative = inhibition, usual class: inhibitors; hit rate 1.2% among 390,000; further: potency means the concentration at half of the fitted maximal effect; on the % scale 0 is the no-effect control and ±100 the full control effect
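Fluorescent replication assay: 50 nM final substrate added after a 15 min room-temperature compound preincubation with 10 nM enzyme. Signal taken at 0 min and again at 10 min.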
12-LOX inh: Primary qHTS assay for inhibitors of human arachidonate 12S-lipoxygenase (ALOX12): Round 2 | Polyunsaturated fatty acid lipoxygenase ALOX12 (Homo sapiens), P18054 | AID 1671190, 2021 | Potency, µM (titrated, usually from 108 µM), for inactives: top-dose activity change, negative = inhibition, hits mostly inhibitors | hit rate 1.1% among 580,000 | purified 12hLO, xylenol orange hydroperoxide absorbance; further: potency means the concentration at half of the fitted maximal effect; on the % scale 0 is the no-effect control and ±100 the full control effect
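Hydroperoxide product was detected by ferrous iron/xylenol orange as the 573 to 405 nm absorbance ratio. Arachidonic acid at 40 uM (final) was turned over for 30 min at room temperature by 150 nM human 12hLO, pH 7.0 Hepes buffer, after 15 min compound preincubation.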
Pol iota inh: qHTS for Inhibitors of Polymerase Iota. DNA polymerase iota (Homo sapiens), Q9UNA4. Pol iota fluorescent replication assay, 10 min. Potency, µM (top dose mostly 115 µM), without a hit: at the highest dose activity, negative = inhibition, usual class: inhibitors. hit rate 1% among 390,000. AID 588590, 2011; further: potency means the concentration at half of the fitted maximal effect
Target sequence (Q9UNA4 whole entry, looked up): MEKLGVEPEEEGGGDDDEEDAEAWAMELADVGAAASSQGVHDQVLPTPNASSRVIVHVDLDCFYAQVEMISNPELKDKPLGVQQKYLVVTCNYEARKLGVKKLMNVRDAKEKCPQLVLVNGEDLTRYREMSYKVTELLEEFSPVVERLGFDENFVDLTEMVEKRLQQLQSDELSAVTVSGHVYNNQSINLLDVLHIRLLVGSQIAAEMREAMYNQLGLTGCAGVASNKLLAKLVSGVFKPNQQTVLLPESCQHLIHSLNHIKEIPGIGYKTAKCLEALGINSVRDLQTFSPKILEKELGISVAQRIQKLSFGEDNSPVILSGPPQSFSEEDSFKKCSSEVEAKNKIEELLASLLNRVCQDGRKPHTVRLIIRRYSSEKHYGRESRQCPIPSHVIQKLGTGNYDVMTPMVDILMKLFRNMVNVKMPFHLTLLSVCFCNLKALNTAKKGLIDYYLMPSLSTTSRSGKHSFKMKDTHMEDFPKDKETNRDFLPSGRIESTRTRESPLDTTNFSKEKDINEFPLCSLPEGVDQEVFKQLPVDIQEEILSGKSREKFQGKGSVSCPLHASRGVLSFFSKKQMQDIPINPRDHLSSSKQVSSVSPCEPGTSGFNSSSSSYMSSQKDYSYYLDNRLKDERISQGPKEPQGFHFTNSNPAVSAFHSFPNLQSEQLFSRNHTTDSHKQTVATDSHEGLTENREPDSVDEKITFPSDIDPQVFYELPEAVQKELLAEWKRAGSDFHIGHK
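Pol iota at 10 nM preincubated 15 min with compounds at room temperature; reaction started with fluorescent substrate, 50 nM final. Fluorescence read kinetically at 0 and 10 min; buffer-only wells as negative control.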
PI5P4K alpha inh: qHTS for Inhibitors of phosphatidylinositol 5-phosphate 4-kinase (PI5P4K). AID 652105, 2013. Phosphatidylinositol 5-phosphate 4-kinase type-2 alpha (Homo sapiens), P48426. hit rate 1.2% among 330,000. max response, %. PI5P4Kalpha enzyme, ADP-Glo luminescence, 60 min; stronger effect = lower value; active means max response of -50% or lower; inconclusive means between -30% and -50%; inactive means -30% or higher; further: value at the top dose of about 77 µM; on the % scale 0 is the no-effect control and ±100 the full control effect
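Single end-point luminescence (ADP-Glo) quantified ADP from PI5P4Kalpha turnover; ATP 5 microM final, 1 h at RT, 0.1% CHAPS and 0.28 mM EGTA in HEPES pH 7.4.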
Pol kappa inh-2: qHTS for Inhibitors of Polymerase Kappa: Confirmatory Assay for Cherry-picked Compounds; shares compounds with Pol eta inh-1; purified Pol-kappa, fluorescent strand-displacement substrate; Potency, µM, most hits filed as inhibitors; hit rate 76% among 920; AID 720501, 2013; further: potency means the concentration at half of the fitted maximal effect
Pol eta inh-2: qHTS for Inhibitors of Polymerase Eta: Confirmatory Assay for Cherry-picked Compounds | shares compounds with Pol eta inh-1 | Pol eta primer extension, TAMRA/BHQ fluorescence, 10 min | Potency, µM, actives largely listed as inhibitors | hit rate 64% among 2,600 | AID 720502, 2013; further: potency means the concentration at half of the fitted maximal effect
The depositor's hits bear a star; u = inconclusive; x = not tested or not shown; [ ] = another dose, or the depositor's remark. Unless noted, the call rests on the fitted dose curve; in most records, active means well fitted inhibition curve with a large enough effect; inconclusive means small, poorly fitted or top-dose-only effect, or another doubt; inactive means no such curve, though single readings can be large or run the other way.

SMILES	Pol beta inh	Pol kappa inh-1	Pol eta inh-1	12-LOX inh	Pol iota inh	PI5P4K alpha inh	Pol eta inh-2	others
CC(C)CCNC(=O)CCCN1C(=O)C(c2ccccc2)Oc2cccnc21 (centres undefined)	x	x	x	27%	x	x	x
COc1cccc(OC)c1OC(=O)C1CC(=O)N(c2ccc3c(c2)OCCO3)C1 (centres undefined)	x	u	28µM*	-22%	25µM*	u	u
Cc1ccc(C(=O)NCc2occc2C(=O)O)o1	20µM*	u	28µM*	u	u	x	30*	Pol kappa inh-2=24*
CC(Sc1ccsc1[N+](=O)[O-])C(=O)N1CCN(c2ccccn2)CC1 (centres undefined)	-1%	u	35µM*	-20%	u	u	76*
Cc1sc2nc(C3CC3)nc(N3CCN(C(=O)c4ccc(F)cc4)CC3)c2c1C	-26%	-4%	-12%	1%	u	-10	x
COc1ccc(/C=C/C(=O)NC(=S)NCC2CCCO2)cc1 (centres undefined)	-11%	3%	-24%	-30%	73%	2	x
O=S(=O)(c1ccc(-c2nnco2)cc1)N1CCCCC1	1%	-1%	-19%	-16%	-5%	0	x
Nc1nccnc1C(=O)NCCCC1CCCC1	x	x	x	6%	x	x	x
Cc1cc(C)cc(OCCSc2nc(-c3ccc(C(C)(C)C)cc3)nc3cc(=O)[nH]n23)c1	22µM*	-18%	u	-5%	-17%	x	85*
Cc1ccnc(NC(=O)C2CCN(C(=O)C(C)(C)C)CC2)c1	x	x	x	44%	x	x	x
O=C(COC(=O)Cc1ccc(S(=O)(=O)N2CCOCC2)s1)NCCc1ccccc1	22µM*	u	79µM*	u	u	x	u
CN(C)c1ccc(N2C(=O)CSC2=S)cc1	-9%	-43%	-12%	-34%	u	-12	u
Cc1ccc(S(=O)(=O)N2[C@@H](c3ccc(C(C)(C)C)cc3)C(C(=O)O)=CC[C@H]2c2cccc(Cl)c2)cc1	x	u	89µM*	-83%	u	u	u	Pol kappa inh-2=67*
Cc1ccc(/C=C2/SC(=S)N(c3ccc(S(=O)(=O)Nc4nccs4)cc3)C2=O)cc1	u	u	40µM*	214%	18µM*	-68*	76*
COC(=O)C1CCN(C(=O)c2sc3ccccc3c2Cl)CC1	x	x	x	-7%	x	x	x
CC(=O)NS(=O)(=O)c1ccc(NC(=O)/C=C/c2ccc(C)o2)cc1	-16%	u	22µM*	0%	u	u	43*
Cc1cccc(/C=C/C(=O)c2cc(Br)ccc(=O)c2O)c1	u	u	32µM*	u	0.89µM*	u	u
O=[N+]([O-])c1ccc(C[n+]2cccc3ccccc32)cc1	u	7%	-18%	u	87%	-1	x
C#CCOc1ccc(/C=C2/C(=O)ON=C2C)cc1Br	u	2%	-30%	10%	54%	-27	x
Cc1c(OCc2nnc(SC(C)C(=O)Nc3ccc4c(c3)OCO4)n2C)ccc2ccccc12 (centres undefined)	x	x	x	-3%	x	x	x
CCC(=O)Nc1nnc(CCc2ccccc2)s1	-8%	-1%	-4%	17%	19%	u	x
Cc1nc2ccc(-c3nc4ccc(N)cc4[nH]3)cc2[nH]1	13µM*	50µM*	u	-3%	18µM*	-27	x	Pol kappa inh-2=u
Cc1ccc(N=C2NC(=O)/C(=C/C=C/c3ccco3)S2)cc1	22µM*	20µM*	10µM*	32µM*	3.2µM*	-78*	67*
CC(=O)c1c(C)[nH]c(C(=O)c2oc3ccc(Br)cc3c2C)c1C	x	x	x	-6%	x	x	x
CNC(=O)CCNC(=O)Cn1c(-c2ccccc2)cc2ccccc21	x	x	x	-26%	x	x	x
SMILES	Pol beta inh	Pol kappa inh-1	Pol eta inh-1	12-LOX inh	Pol iota inh	PI5P4K alpha inh	Pol eta inh-2	others
Cc1ccc(CN(C)C(=O)c2ccccc2OC2CCN(Cc3ccccn3)CC2)o1	x	x	x	49%	x	x	x
O=C(CCC1N=C2c3ccccc3N=C(SCC(=O)NCc3ccco3)N2C1=O)NCc1ccco1 (centres undefined)	32µM*	u	u	u	13µM*	-17	u
COc1cccc(-c2coc3c(C)c4oc(=O)c(CCC(=O)O)c(C)c4cc23)c1	u	-38%	50µM*	-18%	u	1	48*
COc1ccc(CNc2ncnc3c2cnn3-c2ccc(C)c(C)c2)cc1	9%	-11%[60.1 µM]	-9%	-25%	0%	x	x
O=C(CCC(=O)c1cccs1)NNC(=O)c1ccccc1O	x	u	28µM*	u	u	-52*	u
COc1cc(OC)cc(C(=O)N2CCN(C(=O)c3cccc(F)c3)CC2)c1	19%	-15%	3%	26%	1%	9	x
O=c1c(-c2cc(F)cc(F)c2)nc2cnc(N3CCOCC3)nc2n1Cc1cccs1	x	1%[60.1 µM]	x	0%	x	x	x
O=C(COc1c(F)c(F)c(F)c(F)c1F)N1CCC(c2nc3ccccc3o2)CC1	x	x	x	-12%	x	x	x
Cc1ccc(C(=O)N/C(=C/c2ccco2)C(=O)O)cc1	2%	-18%	-10%	-15%	6%	-11	x

Bioassay records: PubChem, National Center for Advancing Translational Sciences (NCATS)
